High-throughput results: PubChem, The Scripps Research Institute Molecular Screening Center
MITF primary = blocks human microphthalmia-associated transcription factor; O75030; AlphaScreen MITF homodimerization, bead proximity signal; inhibition, % at 2.6 µM; hit rate 0.91% among 650,000; in the data active = inhibition above about 50%;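 note: 0% = vehicle wells with protein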
GPR151 ag = activators of human GPR151; Q8TDV0; activation, % at 11.2 µM; hit rate 1% among 650,000; PathHunter beta-arrestin GPR151 cells, luminescence; in the data active = activation above about 4.9%;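 note: 0% = median of compound wells and 100% = cells with positive control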
Target sequence (Q8TDV0 whole entry, looked up): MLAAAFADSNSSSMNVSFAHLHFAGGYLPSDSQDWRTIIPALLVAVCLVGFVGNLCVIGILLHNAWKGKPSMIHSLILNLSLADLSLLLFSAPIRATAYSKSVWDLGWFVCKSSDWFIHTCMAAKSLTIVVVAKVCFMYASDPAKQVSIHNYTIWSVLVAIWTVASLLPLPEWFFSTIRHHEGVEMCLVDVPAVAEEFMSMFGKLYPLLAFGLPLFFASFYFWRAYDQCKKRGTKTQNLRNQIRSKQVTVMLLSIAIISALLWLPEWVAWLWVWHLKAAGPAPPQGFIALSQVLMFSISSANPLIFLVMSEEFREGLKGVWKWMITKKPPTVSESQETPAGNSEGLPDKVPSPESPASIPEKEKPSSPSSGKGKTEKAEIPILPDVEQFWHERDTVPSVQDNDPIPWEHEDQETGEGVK
TEAD-YAP inh = TEAD-YAP interaction inhibition; AID 1259422; hit rate 1.4% among 640,000; HEK-TIYL cells, TEAD-Gal4/YAP UAS-luciferase luminescence; inhibition, % at 9.12 µM; in the data active = inhibition above about 32%;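 note: 0% = median of test compound wells and 100% = reference inhibitor wells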
FBW7 activator = human FBW7 E3 ligase activation, primary screen | hit rate 0.13% among 650,000 | AID 1259310 | normalized activity (activation), % at 26.1 µM | AlphaScreen FBW7–phospho-cyclin E peptide binding, activator screen; in the data active = normalized activity above about 1.9%;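 note: purified mutant Fbw7 with reduced substrate affinity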
An asterisk follows results filed as active. Rows were chosen to be rich in hits. Some 3.5% of all compounds tested hit in one or more screens of this group.

SMILES | MITF primary | GPR151 ag | TEAD-YAP inh | FBW7 activator
O=C(CCNc1c(N2CCCC2)c(=O)c1=O)Nc1ccc(F)c(Cl)c1 | -1.1 | 2.3 | 10.9 | 0.0
CCCCS(=O)(=O)/C=C\C=C\S(=O)(=O)CCCC | -0.5 | 1.0 | 89.8* | -0.1
CCc1nnc(NS(=O)(=O)c2ccc(NC(=O)c3ccccc3)cc2)s1 | 1.6 | 1.6 | 8.8 | -0.1
CCOCCCNC(=O)/C(C#N)=C/c1c(Oc2ccccc2C)nc2c(C)cccn2c1=O | 3.8 | -0.1 | 32.4* | 0.0
Nc1nc(SCC(=O)Nc2cccc([N+](=O)[O-])c2)sc1C(=O)Nc1nccs1 | 5.2 | -4.6 | 32.4* | -0.1
CCOC(=O)C1=C(C)N=c2s/c(=C\c3cccc(OCC)c3)c(=O)n2C1c1ccccc1 (stereo not given) | 11.5 | -1.0 | -15.4 | 1.0
Cc1ccc2[nH]c(O)c(N=NC(N)=O)c2c1 | -6.1 | -0.3 | -4.9 | 0.1
CCOC(=O)c1c(NC(=O)CSc2ccccc2)sc2c1CCCC2=O | -15.0 | 0.9 | 5.8 | -0.2
CCOc1ccccc1CN1CCN(Cc2ccc(F)cc2)CC1CCO (stereo not given) | -4.5 | 1.0 | -2.7 | -0.2
Cc1ccc(OCC(=O)Nc2ccc(-c3nc4ccc(C)cc4s3)cc2)cc1 | 6.3 | -0.3 | -17.3 | 0.2
COc1ccc(C2CC(C(F)(F)F)n3nc(C(=O)NCCc4ccccc4)cc3N2)cc1 (stereo not given) | 17.6 | -0.6 | -9.4 | 1.0
O=[N+]([O-])c1ccc(CSC2=NCCN2S(=O)(=O)c2ccc([N+](=O)[O-])cc2)cc1 | 3.5 | 1.7 | 3.9 | -0.1
C#CCN1C(=O)S/C(=C/c2cc(OC)c(OCC(=O)O)cc2Br)C1=O | 7.1 | -0.3 | 0.2 | -0.2
CCOc1ccc2[nH]c(=O)c(C(c3nnnn3C(C)C)N3CCC(C)CC3)cc2c1 (stereo not given) | 10.8 | 1.2 | -5.2 | 0.0
COc1ccc(Cc2cnc(NC(=O)COc3cccc(C)c3)s2)cc1 | -3.6 | 0.8 | 52.2* | -0.1
Cc1ccc2nc(NC(=O)CSCC(=O)OCC(=O)c3ccccc3)sc2c1 | 2.1 | -1.2 | 68.4* | 0.0
COc1ccccc1CNc1ccc(C(=O)Nc2ccc(C)cc2C)cc1[N+](=O)[O-] | 6.8 | 1.7 | 56.8* | 0.6
O=c1[nH]c(N2CCCC2)nc2c1CCN(Cc1cccc3nccnc13)C2 | 11.9 | -0.6 | 3.7 | 0.1
O=C(NC1CC1)c1ccc(-c2nc(NCCc3ccc(O)cc3)c3ncn(-c4ccsc4)c3n2)cc1 | 5.9 | 1.2 | 58.5* | 0.0
O=C(Cn1cnc([N+](=O)[O-])c1[N+](=O)[O-])Nc1ccc(Cl)cc1 | 2.4 | 0.2 | 87.0* | -0.1
COc1ccc(C)cc1NC(=O)CN1C(=O)C(C)Oc2ccccc21 (stereo not given) | -7.2 | 0.3 | -2.2 | -0.1
CCC(=O)NC(c1ccco1)c1ccc2cccnc2c1O (stereo not given) | 69.9* | -1.7 | 26.7 | -1.8
O=[N+]([O-])c1ccc(Sc2nnc(Cc3ccccc3)o2)nc1 | -2.3 | 1.3 | 57.2* | -0.1
COc1ccc(C(=O)N2CCN(Cc3ccc4c(c3)OCO4)CC2)cc1[N+](=O)[O-] | 20.1 | -1.5 | 45.3* | 0.9
CCN(CC)S(=O)(=O)c1cc(C(=O)Nc2ccc(C)c(F)c2)ccc1F | 7.9 | -0.5 | -37.3 | 0.1
SMILES | MITF primary | GPR151 ag | TEAD-YAP inh | FBW7 activator
O=c1c2ccccc2ncn1Cc1ccc(Br)cc1 | 12.3 | -1.5 | -12.6 | 1.2
CCOc1ccc(Nc2c(-c3ccccc3)c(=O)c2=O)cc1 | 19.9 | -2.1 | 59.6* | 0.1
O=C(Cn1nnc(-c2ccccc2)n1)N/N=C/c1ccccc1C(F)(F)F | 11.6 | 1.2 | -0.5 | 0.4
O=C(CSc1nc2cc(C(=O)NCC3CCCO3)ccc2c(=O)n1CC1CCCO1)NC1CCCCC1 (stereo not given) | 1.8 | 0.8 | 0.0 | 0.5
COc1cccc(-c2nc3nc(C)c(CCC(=O)O)c(C)n3n2)c1 | 0.6 | -0.2 | 48.5* | -0.1
CCOc1ccc(-c2cc(=O)n(C(C)C)cn2)cc1 | -0.9 | -1.0 | -49.9 | 0.0
c1ccc(OCCNCCN2CCOCC2)cc1 | 8.7 | 0.1 | -4.9 | 0.2
COC(=O)c1ccc(NC(=O)CC2C(=O)N(c3ccc(F)cc3)C(=S)N2CCc2ccc(OC)c(OC)c2)cc1 (stereo not given) | -0.1 | 0.6 | -7.8 | 0.3
CCN(c1ccccc1)S(=O)(=O)c1ccc(C(=O)Nc2ccc(C(C)=O)cc2)cc1 | 8.0 | 2.8 | 7.3 | 2.3*
Cc1cc2ncn(CC(O)COc3ccccc3)c2cc1C (stereo not given) | 0.0 | -0.7 | 13.4 | -0.2
c1ccc(-n2cnc3c(NC4CC4)nc(Nc4ccc(N5CCOCC5)cc4)nc32)cc1 | 7.3 | 1.2 | 33.4* | -0.2
Cc1cccc(N2CCN(C(c3ccncc3)c3nnnn3C(C)(C)C)CC2)c1C (stereo not given) | -7.1 | -4.0 | 61.8* | -0.2
N#CCC(=O)N/N=C/c1ccc(N2CCOCC2)o1 | 54.1* | -0.5 | 0.1 | 0.5
CC(=O)NC(C(=O)N1CCc2c(cnc(C)c2CNC(=O)c2ccsc2)C1)C(C)C (stereo not given) | -13.9 | -0.6 | -0.3 | 0.0
CSC1=NSC2=NC(=O)/C(=C\c3ccc([N+](=O)[O-])o3)C(=N)N12 | 85.4* | 0.1 | -12.1 | -0.7
COc1ccc(CN(CCCN(C)C)CCCN(C)C)cc1OC | 34.5 | -0.2 | 1.3 | 0.0
CCCc1cc(N2CCN(c3ccc(C(C)=O)cc3)CC2)n2cnnc2n1 | 4.8 | -1.0 | 41.5* | -0.2
Cc1ccc(C(=O)Nc2cc3ccccc3oc2=O)cc1C | -3.3 | -2.1 | 61.7* | -0.2
Oc1ccc(CCNc2nc(-c3ccc(N4CCOCC4)nc3)nc3c2ncn3-c2ccccc2)cc1 | 12.0 | 3.0 | 40.8* | 0.5
COc1ccccc1N1CCN(C2CCCN(C(=O)C3CCCCC3)C2)CC1 (stereo not given) | 8.0 | 0.1 | -0.9 | 0.1
CCOc1ccc(CC(=O)Nc2nc(-c3cccs3)cs2)cc1 | 10.7 | 1.4 | -0.9 | 0.0
COc1ccc(-c2ccc(S(=O)(=O)N3CCOCC3)cc2)cc1 | 10.7 | -0.4 | -0.8 | 0.0
O=C(CNC(=O)c1cccc(F)c1)N/N=C/c1cc(Cl)ccc1O | -1.5 | 1.9 | -4.7 | -0.1
Cc1cn2c3c(=O)n(CC(N)=O)c(=O)n(C)c3nc2n1-c1cccc(Cl)c1 | 3.6 | 0.9 | -5.5 | -0.1
C=CS(=O)(=O)c1ccc(C(C)(C)C)cc1 | 19.1 | 2.9 | 67.6* | 0.0
SMILES | MITF primary | GPR151 ag | TEAD-YAP inh | FBW7 activator
Cc1csc2nc(-c3ccc(NS(=O)(=O)c4cccnc4)cc3)cn12 | -6.4 | -0.6 | 35.7* | -0.4
COc1cc(/C=N/O)cc(OC)c1OC | 14.5 | 0.2 | 4.1 | 0.0
CN1C(=O)c2ccc(NC(=O)c3ccccc3Br)cc2C1=O | 1.6 | -1.1 | -5.1 | 2.0*
c1cc(-c2ccnc(Nc3ccc(-n4cnc(N5CCOCC5)n4)cc3)n2)cc(N2CCOCC2)c1 | -6.6 | 0.9 | 43.0* | 0.2
O=[N+]([O-])c1cc(CN2CCN(c3ncccn3)CC2)ccc1Cl | 15.1 | -1.1 | 11.8 | 0.2
OCCNc1nc(N2CCOCC2)nc2c1ncn2-c1ccccc1 | 5.4 | 0.0 | 47.5* | 0.1
COc1ccc(C(=O)/C=C/Nc2cc(C)ccn2)cc1 | 0.8 | -6.6 | 35.6* | 0.1
Cc1cnc(Nc2ccc(N3CCNCC3)cc2)cc1Nc1ccccc1C(N)=O | 18.2 | -1.3 | 32.8* | 0.2
CCN1/C(=C\c2c(O)c(=O)c2=O)Sc2ccccc21 | 11.3 | -1.0 | -5.1 | 0.0
Cn1cc(-c2ccc3cnc(Nc4ccc(-n5cnc(N6CCOCC6)n5)cc4)nc3c2-c2ccccc2)cn1 | 13.2 | -0.3 | 97.6* | -0.1
CC(C)n1cc(-c2cnc3ccccc3n2)cn1 | -1.2 | -8.4 | 71.6* | -0.2
